The whole screen tested about 33,000 compounds, of which about 95 (0.3%) were called active.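 The calls were made as follows: active = inhibition above 40% in the primary screen; inactive = the rest.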 The list comes from a sample in which actives are over-represented; it also holds similar structures and randomly drawn compounds.

This test deals with Coagulation factor XI (Homo sapiens) (UniProt P03951). The test is described as follows: human FXIa protease inhibitors, primary screen, biochemical, single compound per well (AID 687).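 Also: 0% = enzyme without compound and 100% = blank wells lacking enzyme.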 As to conditions: purified human FXIa, fluorogenic AMC substrate cleavage; at 10 µM; hits give high values.
Chain of Coagulation factor XI (Homo sapiens) (P03951 19-387 limits assumed): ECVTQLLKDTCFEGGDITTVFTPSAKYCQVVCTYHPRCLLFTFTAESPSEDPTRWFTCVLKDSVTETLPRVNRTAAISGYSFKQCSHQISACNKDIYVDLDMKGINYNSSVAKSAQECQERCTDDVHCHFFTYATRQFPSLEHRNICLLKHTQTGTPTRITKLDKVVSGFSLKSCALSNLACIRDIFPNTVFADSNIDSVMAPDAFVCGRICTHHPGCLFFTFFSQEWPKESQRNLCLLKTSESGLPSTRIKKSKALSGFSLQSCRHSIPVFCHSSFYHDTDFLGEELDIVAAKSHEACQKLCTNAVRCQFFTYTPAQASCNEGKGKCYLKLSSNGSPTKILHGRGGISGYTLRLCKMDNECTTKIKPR
Chain of Coagulation factor XI (Homo sapiens) (P03951 388-625 limits assumed): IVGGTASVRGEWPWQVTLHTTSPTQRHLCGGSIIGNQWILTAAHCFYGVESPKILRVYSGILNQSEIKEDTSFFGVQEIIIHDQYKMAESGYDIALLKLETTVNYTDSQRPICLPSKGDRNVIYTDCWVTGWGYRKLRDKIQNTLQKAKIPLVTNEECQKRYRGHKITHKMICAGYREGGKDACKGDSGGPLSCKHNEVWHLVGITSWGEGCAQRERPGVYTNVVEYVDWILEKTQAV
Broadly, the inhibition is the drop in the measured response relative to a control, in per cent. For `CC(C)C(=O)Nc1nnc(Sc2ccc(N(C)C)cc2)s1`, the inhibition was -3.42% (inactive).

For the compound `Cc1ccc(-c2noc(CSc3nnc(-c4ccncc4)n3-c3ccc(F)cc3)n2)cc1`, the inhibition is 4.76% (inactive).

Regarding `C=CCn1c(SCc2c(C)noc2C)nc2sc3c(c2c1=O)CCC(C)C3` (stereo not drawn), the inhibition was -0.06% (inactive).

Turning to `O=C(CC1NCCNC1=O)Nc1ccc(Oc2ccccc2)cc1` (stereo not drawn), the inhibition was 0% (inactive).

Turning to `COc1ccc(O)c(C(=O)c2cnc3onc(C(C)C)c3c2)c1`, the inhibition is -2.11% (inactive).

Take `COc1ccc(NC(=S)N2N=CCC2c2ccccc2)cc1` (stereo not drawn): the inhibition was 0.63% (inactive).

Take `CCCC(=O)C1CCN(Cc2ccccc2)CC1`: the inhibition was 9.51% (inactive).

For `O=C(C(NS(=O)(=O)c1cccc2nsnc12)c1ccccc1)N1CCN(c2ccccc2)CC1` (stereo not drawn), the inhibition was 4.95% (inactive).

Consider `COc1ccc(-n2nc(C(=O)NCC(=O)Nc3cccc(C)n3)c3ccccc3c2=O)cc1`, for which the inhibition was -9.02% (inactive).

Consider `CSc1nc(C)cc(SC(C(C)=O)C(=O)Nc2ccccc2)n1` (stereo not drawn), for which the inhibition is 0.47% (inactive).

As to `CC1CC(C)CN(C(=O)CSc2nnc(CSc3ncccn3)n2C)C1` (stereo not drawn), the inhibition was -0.18% (inactive).

As to `COc1ccccc1N(C(=O)Cn1nnc2ccccc21)C(C(=O)NCc1ccco1)c1ccc(C)o1` (stereo not drawn), the inhibition is -1.36% (inactive).

Regarding `O=C(Cc1ccc(-n2c(=O)[nH]c3ccccc3c2=O)cc1)N1CCN(c2cccc(Cl)c2)CC1`, the inhibition is 3.03% (inactive).

With `O=C(c1ccc(CN2CCOCC2)cc1)N1CCN(c2ccccc2F)CC1`, the inhibition is 3.59% (inactive).

`CCc1ccc(CNC(=O)CCc2nc(-c3cccs3)no2)cc1`: the inhibition was 5.18% (inactive).

For `CCOc1ccc(C(O)Cc2nc3ccccc3n2C)cc1` (stereo not drawn), the inhibition is 4.61% (inactive).

As for `C=C(C)CNC(=S)/N=c1\scc(C)n1CC`, the inhibition was -6.03% (inactive).

With `O=[N+]([O-])c1ccc(Oc2ccc(F)cc2Br)c2ccncc12`, the inhibition was -2.08% (inactive).

`COc1ccc(C(=O)CSc2nccc(=O)[nH]2)cc1`: the inhibition is 4.89% (inactive).

With `N#Cc1c(N)nc2c3c(sc(=N)c2c1N)NC(=O)CC3c1ccccc1Cl` (stereo not drawn), the inhibition was 40.9% (active).

In the case of `Cc1ccc(C2(C(F)(F)F)N=C3Sc4cc(C)cc(C)c4N3C(=O)N2)cc1` (stereo not drawn), the inhibition was -3.09% (inactive).

`CCCCSc1[nH]c(=O)c(C(=O)OCC)cc1C#N`: the inhibition is -3.65% (inactive).

With `CC1CN(S(=O)(=O)c2ccccc2)C(C)CN1S(=O)(=O)c1ccccc1` (stereo not drawn), the inhibition is 1.71% (inactive).

With `CCC(CC)C(=O)N1CC(=O)Nc2ccc(Br)cc2C1c1ccccc1` (stereo not drawn), the inhibition is -3.26% (inactive).

Take `Cc1ccc(OCC(=O)Nn2cnc3ccccc32)cc1`: the inhibition was 13.2% (inactive).

As to `O=C(CN1CCSCC1)N/N=C/c1ccc(F)cc1`, the inhibition is -8.31% (inactive).

Consider `Cc1cc(C)n(C(=O)CCNC(=O)c2ccccc2Cl)n1`, for which the inhibition was -5.37% (inactive).

Turning to `Cc1cc(=O)oc2ccc(OCC(=O)O)cc12`, the inhibition is -9.94% (inactive).

`Cc1cc(C)nc(N2C(=O)CC(Cc3ccccc3)C2=O)n1` (stereo not drawn): the inhibition was -0.09% (inactive).

Regarding `CCn1c(SCC(=O)Nc2ccc(OC)c(OC)c2)nnc1-c1c[nH]c2ccccc12`, the inhibition is 7.43% (inactive).

In the case of `Cn1c(CC(=O)Nc2ccccc2)nnc1SCC(=O)c1ccccc1`, the inhibition is -6.46% (inactive).

Turning to `Cc1cc(C(=O)OC(C)C(=O)Nc2cccc(S(=O)(=O)N3CCOCC3)c2)c(C)o1` (stereo not drawn), the inhibition is -5.93% (inactive).

In the case of `CCc1nc(N2CCN(c3nc(C)cc(C)n3)CC2)c2oc3ccccc3c2n1`, the inhibition was -4.81% (inactive).

As to `Cn1c(N)c(C(=O)COC(=O)C23CC4CC(CC(C4)C2)C3)c(=O)n(C)c1=O`, the inhibition was 21.8% (inactive).

`CCOc1ccc(-c2nc(C)sc2CC(=O)O)cc1`: the inhibition is -1.47% (inactive).

For `Cc1cccc(C)c1NC(=O)CSc1nnc(-c2ccccc2)n1Cc1ccc2c(c1)OCO2`, the inhibition is 3.72% (inactive).

As for `CC1=NN(C(C)C)C(=O)C1`, the inhibition is 28.4% (inactive).

For `CSc1ccccc1NC(=O)c1cc(C2CC2)on1`, the inhibition was 5.92% (inactive).

As to `CCOc1ccc(C(=O)Nc2ccncc2)cc1`, the inhibition is -1.05% (inactive).

Regarding `COc1ccc(N2CCN(C(=O)CNC(=O)c3ccc(C(C)(C)C)cc3)CC2)cc1`, the inhibition was 0.23% (inactive).

For the compound `COCCn1c(C)cc(C2=NNC(=Nc3ccc(F)cc3)SC2)c1C`, the inhibition was -6.11% (inactive).

Turning to `CCOC(=O)C1=C(C)NC2=C(C(=O)CC(C)(C)C2)C1c1ccsc1` (stereo not drawn), the inhibition is 1.22% (inactive).

For `O=c1[nH][nH]c(C(F)(F)F)c1C=NCc1ccccc1Cl`, the inhibition was -12.4% (inactive).

Turning to `C/C(=N\NS(=O)(=O)c1ccc(Br)cc1)c1cccs1`, the inhibition was 7.3% (inactive).

As to `O=C(CCN1c2ccccc2Sc2ccccc21)Nc1ccccc1`, the inhibition is -11.6% (inactive).

Regarding `CCC(=O)N(Cc1ccccc1)c1ccccn1`, the inhibition is -8.8% (inactive).

Take `CC(C)C(=O)NC(NC(=S)NC1CCS(=O)(=O)C1)C(Cl)(Cl)Cl` (stereo not drawn): the inhibition is 0.31% (inactive).

Take `COc1ccc(C)cc1NC(=O)CCS(=O)(=O)c1cccc2nonc12`: the inhibition is 24.9% (inactive).

As to `O=C(CNS(=O)(=O)c1ccc(Br)s1)N1CCN(C(=O)c2ccco2)CC1`, the inhibition was -4.45% (inactive).

`O=C(CCc1ccccc1)NCc1cccnc1`: the inhibition is 23.1% (inactive).

As for `CCC1(C)Cc2c(sc3nc(SC)nc(N)c23)CO1` (stereo not drawn), the inhibition is 14.2% (inactive).

Take `COC(=O)Nc1ccc(S(=O)(=O)N2CCN(CCN3C(=O)C4C5C=CC(C5)C4C3=O)CC2)cc1` (stereo not drawn): the inhibition is 7.92% (inactive).

Turning to `COC(=O)CNS(=O)(=O)c1ccc(OC)cc1`, the inhibition was 0.19% (inactive).

Take `O=C(CCCn1c(SCC(=O)c2ccccc2)nc2ccccc2c1=O)NCC1CCCO1` (stereo not drawn): the inhibition was 7.29% (inactive).

Regarding `CCCOc1cccc(C(=O)Nc2nnn(CCC)n2)c1`, the inhibition was -6.61% (inactive).

For the compound `CC(C)NC(=O)CSc1ccccc1C(=O)NCc1ccc2c(c1)OCO2`, the inhibition is 6.02% (inactive).

For `O=C(c1ccco1)N1CCN(C(=O)C2CCCN(S(=O)(=O)c3cccc4nsnc34)C2)CC1` (stereo not drawn), the inhibition was -6.85% (inactive).

As for `CC(C)C(c1nnnn1Cc1ccccc1)N1CCC(C(N)=O)CC1` (stereo not drawn), the inhibition is 3.2% (inactive).

For the compound `COC(=O)c1cccc(-n2[nH]nnc2=S)c1`, the inhibition was 8.73% (inactive).

In the case of `O=C(O)c1cc2ccccc2c(=O)s1`, the inhibition was 3.97% (inactive).

Turning to `CCCCN1C(=O)CC(N2CCOCC2)C1=O` (stereo not drawn), the inhibition was 4.69% (inactive).

For `CC1CCCCC1NC(=O)C1CCCN1S(=O)(=O)c1cccc2nsnc12` (stereo not drawn), the inhibition was 7.4% (inactive).

Turning to `COc1ccc(CN2CCn3ncc(C(=O)Nc4ccc(Cl)cc4Cl)c3C2=O)cc1`, the inhibition was 8.32% (inactive).

The values above are taken from PubChem BioAssay AID687 (PCMD, 2007).
